8 molecules from PubChem BioAssay (Tox21) can be followed below.

Molecules are shown by their SMILES. “And” between values parts separate entries of the source, which are not always exact repeats. Equal values may be shown once. Records with an inconclusive call do not appear. The source holds several records for some structures; these can differ, active in one and inactive in another. The source made the active and inactive calls. Unless noted, calls follow the shape of the dose curve; as a rule, active = well fitted curve in the direction sought with a large enough effect in the repeat runs; inconclusive = weak or mixed curves; inactive = no such curve, though single readings can be large; an effect the other way counts as inactive or inconclusive.

The nature of assay [1]: qHTS assay to identify small molecule antagonists of the sonic hedgehog signaling (Shh) pathway (AID 1259369; calls by dose curve; also: nearly all actives have a fitted effect of over 45% in size; also: potency is read from the fitted curve at half-maximal effect). A digest of the protocol: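 For antagonist detection, the reporter line received test compounds together with conditioned medium, incubated 24hr at 37 C, 5% CO2, then luminescence was recorded following 30min room-temperature luciferase reagent incubation.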
Assay [2] addresses Estrogen receptor beta (Homo sapiens) (UniProt Q92731). The assay can be described thus: qHTS assay to identify small molecule agonists of the estrogen receptor beta (ER-beta) signaling pathway (AID 1259377; active = well fitted activation curve with a large enough effect in the signal ratio in the repeat runs, not every such curve was filed as active; the % refers to the signal ratio). The method, boiled down:
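Ratiometric beta-lactamase FRET read-out came after 2 h substrate loading at room temperature. It followed 16 h compound treatment at 37C of GripTite HEK293T cells carrying a UAS-bla reporter, plated in 2% charcoal-stripped FBS medium.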

The target is the same in assay [3]. The assay can be described thus: qHTS assay to identify small molecule antagonists of the estrogen receptor beta (ER-beta) signaling pathway (AID 1259378; active = well fitted inhibition curve with a large enough effect in the signal ratio in the repeat runs, not every such curve was filed as active; the % refers to the signal ratio). A digest of the protocol: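 ER-beta-UAS-bla HEK293T cells in 2% charcoal-stripped FBS medium treated with compound plus 1nM final 17-beta-estradiol for 16 hr at 37C. Beta-lactamase reporter read by FRET substrate fluorescence after 2 hours at room temperature.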

Assay [4] in a line: qHTS assay to identify small molecule agonists of the androgen receptor (AR) signaling pathway in the presence of an antagonist - cell viability counter screen (AID 1259379).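 Also: MDA-kb2 human breast cancer cells carrying an MMTV luciferase reporter; series mostly up to about 92 µM; nearly all actives have a fitted effect of over 25% in size.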 The method, boiled down:
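Seed MDA-kb2 at 3,000 cells/well; incubate 5 hr, 37C, 0% CO2. Add nilutamide to 3.0uM final, then pin compounds at 15 concentrations. Incubate 16 hr. Add CellTiter-Fluor at 15 hr, read fluorescence after 1 hr.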

The target of assay [5] is Androgen receptor (Homo sapiens) (UniProt P10275). The assay can be described thus: qHTS assay to identify small molecule agonists of the androgen receptor (AR) signaling pathway in the presence of an antagonist (AID 1259381; calls by dose curve; also: nearly all actives have a fitted effect of over 15% in size). The method, boiled down: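 Test compounds at 15 concentrations were incubated for 16hr with MDA-kb2 reporter cells in presence of 3.0uM nilutamide (final). Signal: ONE-Glo luciferase luminescence.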
Sequence of Androgen receptor (Homo sapiens) (P10275 whole entry, looked up): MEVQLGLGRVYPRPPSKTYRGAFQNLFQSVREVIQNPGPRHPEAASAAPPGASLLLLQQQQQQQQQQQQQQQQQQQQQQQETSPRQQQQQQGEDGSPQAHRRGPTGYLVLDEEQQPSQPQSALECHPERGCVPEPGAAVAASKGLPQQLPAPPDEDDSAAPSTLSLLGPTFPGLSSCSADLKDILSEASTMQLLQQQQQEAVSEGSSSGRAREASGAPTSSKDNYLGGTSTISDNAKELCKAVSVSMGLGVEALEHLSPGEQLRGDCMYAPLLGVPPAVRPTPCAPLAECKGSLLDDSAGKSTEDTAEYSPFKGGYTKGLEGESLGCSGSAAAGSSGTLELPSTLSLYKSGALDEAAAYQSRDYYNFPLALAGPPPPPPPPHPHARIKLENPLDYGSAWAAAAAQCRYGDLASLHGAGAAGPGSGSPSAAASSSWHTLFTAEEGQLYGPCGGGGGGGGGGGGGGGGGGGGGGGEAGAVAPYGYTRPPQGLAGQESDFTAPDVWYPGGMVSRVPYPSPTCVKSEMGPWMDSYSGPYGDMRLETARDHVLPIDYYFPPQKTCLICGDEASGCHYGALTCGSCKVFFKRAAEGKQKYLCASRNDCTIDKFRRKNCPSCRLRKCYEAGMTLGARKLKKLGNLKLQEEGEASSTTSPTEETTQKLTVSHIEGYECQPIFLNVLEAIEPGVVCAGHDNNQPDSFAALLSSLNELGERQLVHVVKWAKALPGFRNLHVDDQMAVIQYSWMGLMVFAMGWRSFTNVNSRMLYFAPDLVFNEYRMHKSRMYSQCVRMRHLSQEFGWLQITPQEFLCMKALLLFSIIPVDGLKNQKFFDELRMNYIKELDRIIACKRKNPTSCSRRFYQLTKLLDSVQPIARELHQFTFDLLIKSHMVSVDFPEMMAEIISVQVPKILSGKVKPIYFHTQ

The nature of assay [6]: qHTS assay to identify small molecule antagonists of the estrogen receptor beta (ER-beta) signaling pathway - cell viability counter screen (AID 1259382). Also: series mostly up to about 92 µM; nearly all actives have a fitted effect of over 55% in size. The method, boiled down:
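In this multiplexed counter screen, cells were seeded at 2,000 per well in medium with 2% charcoal-stripped FBS and incubated 6 hr before compound and 1nM final E2 were added. Sixteen hours later, ATP-based luminescence reported viability.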

The nature of assay [7]: qHTS assay to identify small molecule agonists or antagonists of the thyroid stimulating hormone receptor (TSHR) signaling pathway - wild type cell line counter screen (AID 1259384; calls by dose curve). A digest of the protocol: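 Wild-type Hek293 cells, 800/well, 18 h at 37C, then compound with Ro20-1724 for 30 min RT. cAMP by HTRF (cAMP-d2/anti-cAMP cryptate), 1 h RT, fluorescence read. 15 concentrations, triplicates.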

In assay [8] the target is Thyrotropin receptor (Homo sapiens) (UniProt P16473). The assay can be described thus: qHTS assay to identify small molecule antagonists of the thyroid stimulating hormone receptor (TSHR) signaling pathway (AID 1259385; calls by dose curve; also: nearly all actives have a fitted effect of over 20% in size). The method, boiled down: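 TSHR-HEK293 cells (800/well) plated 18 h, then compounds with Ro20-1724 and TSH at 1.5 ng/mL final, 30 min at room temperature. cAMP quantified by HTRF (cAMP-d2/anti-cAMP-cryptate, 1 h); 15 concentrations in triplicate.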
Sequence of Thyrotropin receptor (Homo sapiens) (P16473 whole entry, looked up): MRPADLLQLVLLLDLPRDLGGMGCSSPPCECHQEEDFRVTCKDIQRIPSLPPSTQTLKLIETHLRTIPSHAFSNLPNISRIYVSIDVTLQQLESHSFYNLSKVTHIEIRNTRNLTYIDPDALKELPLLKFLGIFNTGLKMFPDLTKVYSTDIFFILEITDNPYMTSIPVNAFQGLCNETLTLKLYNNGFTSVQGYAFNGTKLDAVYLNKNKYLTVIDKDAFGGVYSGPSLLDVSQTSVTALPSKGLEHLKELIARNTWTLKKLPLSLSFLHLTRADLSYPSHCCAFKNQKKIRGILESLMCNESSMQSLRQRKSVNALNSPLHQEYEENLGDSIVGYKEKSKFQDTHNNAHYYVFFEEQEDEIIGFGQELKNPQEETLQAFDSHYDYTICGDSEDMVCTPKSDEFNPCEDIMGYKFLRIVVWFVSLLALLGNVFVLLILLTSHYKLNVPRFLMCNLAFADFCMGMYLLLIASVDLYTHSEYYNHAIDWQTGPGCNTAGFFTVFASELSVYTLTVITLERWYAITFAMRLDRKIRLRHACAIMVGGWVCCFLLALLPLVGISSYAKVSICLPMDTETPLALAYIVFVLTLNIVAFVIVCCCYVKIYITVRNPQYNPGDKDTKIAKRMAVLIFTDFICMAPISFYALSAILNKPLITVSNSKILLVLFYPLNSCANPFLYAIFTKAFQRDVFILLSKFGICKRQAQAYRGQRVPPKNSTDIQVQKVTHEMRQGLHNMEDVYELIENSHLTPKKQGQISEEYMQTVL

Assay [9] can be described thus: qHTS assay to identify small molecule agonists of the estrogen receptor alpha (ER-alpha) signaling pathway in the presence of an antagonist - cell viability counter screen (AID 1259386).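 Also: series mostly up to about 92 µM; cells exposed to compounds for 22 h at 37 °C before the viability read; nearly all actives have a fitted effect of over 30% in size.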 A digest of the protocol: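 Viability counter screen using VM7Luc4E2 (full-length ER-alpha, four ERE-luciferase). The cells were treated with compounds alongside ICI-182,780 10.0nM for 22hr, and live-cell protease fluorescence was quantified with CellTiter-Fluor.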

For assay [10], the target named is Progesterone receptor (Homo sapiens) (UniProt P06401). The assay can be described thus: qHTS assay to identify small molecule agonists of the progesterone receptor (PR) signaling pathway (AID 1346784; calls by dose curve; also: nearly all actives have a fitted effect of over 30% in size). The method, boiled down:
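Agonist qHTS: compounds pinned onto 3,000 PR-UAS-bla HEK 293T cells per well in charcoal-stripped serum medium, 16hr at 37C, then beta-lactamase activity measured by LiveBLAzer FRET fluorescence after 2 hours at room temperature.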

Assay [11] has the same target. The assay can be described thus: qHTS assay to identify small molecule antagonists of the progesterone receptor (PR) signaling pathway (AID 1346795; active = well fitted inhibition curve with a large enough effect in the signal ratio in the repeat runs, not every such curve was filed as active; the % refers to the signal ratio). The method, boiled down: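 Antagonist mode with agonist R5020 at 1 nM final and 16 hr incubation at 37C. Reporter was beta-lactamase driven by UAS in HEK293T (PR-UAS-bla), 2% charcoal-stripped serum; signal from LiveBLAzer FRET substrate, 2 hr at room temperature.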

Assay [12] is described as follows: qHTS assay to identify small molecule antagonists of the progesterone receptor (PR) signaling pathway - cell viability counter screen (AID 1346798). Also: series mostly up to about 92 µM; nearly all actives have a fitted effect of over 50% in size. The method, boiled down: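 Cytotoxicity read as CellTiter-Glo luminescence (30 min, room temperature) in the same wells as the beta-lactamase readout. HEK293T PR-UAS-bla cells in charcoal-stripped 2% FBS received compound and R5020, then 16 h at 37C, 5% CO2.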

The nature of assay [13]: qHTS assay to identify small molecule antagonists of the TGF-beta/Smad signaling pathway - cell viability counter screen (AID 1346824). Also: nearly all actives have a fitted effect of over 50% in size. The method, boiled down:
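SBE-bla HEK 293T cells, incubated overnight, then compound plus 0.25 ng/mL TGF-beta1 (stock added) for 5 hr at 37 C. Viability was read in the same wells by CellTiter-Glo luminescence after 30 min at room temperature.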

Assay [14] can be described thus: qHTS assay to identify small molecule agonists of the TGF-beta/Smad signaling pathway - cell viability counter screen (AID 1346829). Also: top concentration of the series differs between compounds; nearly all actives have a fitted effect of over 45% in size. The method, boiled down: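 SBE-bla HEK 293T cells plated overnight, compound exposure 5 hr at 37 C. Viability read in the same wells by CellTiter-Glo luminescence after 30 min at room temperature, following the beta-lactamase read.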

A short description of assay [15]: qHTS assay to identify small molecule agonists of the TGF-beta/Smad signaling pathway (AID 1346859; active = well fitted activation curve with a large enough effect in the signal ratio in the repeat runs, not every such curve was filed as active; the % refers to the signal ratio; also: series mostly up to about 77 µM). The method, boiled down: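 Fluorescence (ex 405 nm; em 460 and 530 nm) was read 2 h after LiveBLAzer FRET substrate at RT. The preceding compound treatment of overnight-plated SBE-bla HEK293T cells lasted 5 h at 37 C.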
In assay [16] the target is Thyrotropin-releasing hormone receptor (Homo sapiens) (UniProt P34981). The assay is described as follows: qHTS assay to identify small molecule antagonists of the thyrotropin-releasing hormone receptor (TRHR) signaling pathway (AID 1346877; active = well fitted inhibition curve with a large enough effect in the repeat runs, not every such curve was filed as active; also: potency is read from the fitted curve at half-maximal effect; as to activity, negative = inhibition: series mostly up to about 51 µM). The method, boiled down: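 Following an 18 h incubation at 37 °C and a 2 h calcium dye load, TRHR-HEK293 cells were exposed to compound (5 min, room temperature) and challenged with TRH, 1 nM final.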
Sequence of Thyrotropin-releasing hormone receptor (Homo sapiens) (P34981 whole entry, looked up): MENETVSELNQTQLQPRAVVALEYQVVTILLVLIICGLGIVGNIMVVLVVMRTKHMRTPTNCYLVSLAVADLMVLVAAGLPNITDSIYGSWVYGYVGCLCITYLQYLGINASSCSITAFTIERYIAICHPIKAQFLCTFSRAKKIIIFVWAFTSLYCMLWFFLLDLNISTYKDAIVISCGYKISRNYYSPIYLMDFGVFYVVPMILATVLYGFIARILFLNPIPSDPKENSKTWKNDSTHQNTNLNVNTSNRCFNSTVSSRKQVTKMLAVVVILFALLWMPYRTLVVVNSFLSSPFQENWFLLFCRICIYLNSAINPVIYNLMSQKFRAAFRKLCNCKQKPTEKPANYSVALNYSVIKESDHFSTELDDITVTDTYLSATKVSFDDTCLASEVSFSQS

The target is the same in assay [17]. The assay is described as follows: qHTS assay to identify small molecule agonists of the thyrotropin-releasing hormone receptor (TRHR) signaling pathway (AID 1346891; calls by dose curve; also: potency is read from the fitted curve at half-maximal effect; as to activation: series mostly up to about 58 µM). A digest of the protocol:
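Agonist-mode intracellular calcium readout: kinetic fluorescence over 3 min at 1 s intervals after compound addition to TRHR-HEK293 cells (18 h seeded, 2 h dye-loaded at 37 C). Fifteen concentrations, triplicates.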

Assay [18] in a line: qHTS assay to identify small molecule agonists of the estrogen receptor beta (ER-beta) signaling pathway - cell viability counter screen (AID 1259380). Also: nearly all actives have a fitted effect of over 30% in size. The method, boiled down:
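CellTiter-Glo read, 30 min RT, same wells as bla assay; cells ER-beta-UAS-bla HEK293T; 16 hr compound, 37C; medium 2% charcoal-stripped FBS.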

For assay [19], the target named is Estrogen receptor (Homo sapiens) (UniProt P03372). The assay is described as follows: qHTS assay to identify small molecule agonists of the estrogen receptor alpha (ER-alpha) signaling pathway in the presence of an antagonist (AID 1259383; calls by dose curve; also: top concentration of the series differs between compounds; nearly all actives have a fitted effect of over 15% in size). A digest of the protocol: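 Stably transfected VM7Luc4E2 reporter cells, kept 5 days in charcoal-stripped serum, received ICI-182,780 at 10.0nM final before compound addition. Following 22hr incubation at 37C and 5% CO2, luciferase signal was read by luminescence.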
Sequence of Estrogen receptor (Homo sapiens) (P03372 whole entry, looked up): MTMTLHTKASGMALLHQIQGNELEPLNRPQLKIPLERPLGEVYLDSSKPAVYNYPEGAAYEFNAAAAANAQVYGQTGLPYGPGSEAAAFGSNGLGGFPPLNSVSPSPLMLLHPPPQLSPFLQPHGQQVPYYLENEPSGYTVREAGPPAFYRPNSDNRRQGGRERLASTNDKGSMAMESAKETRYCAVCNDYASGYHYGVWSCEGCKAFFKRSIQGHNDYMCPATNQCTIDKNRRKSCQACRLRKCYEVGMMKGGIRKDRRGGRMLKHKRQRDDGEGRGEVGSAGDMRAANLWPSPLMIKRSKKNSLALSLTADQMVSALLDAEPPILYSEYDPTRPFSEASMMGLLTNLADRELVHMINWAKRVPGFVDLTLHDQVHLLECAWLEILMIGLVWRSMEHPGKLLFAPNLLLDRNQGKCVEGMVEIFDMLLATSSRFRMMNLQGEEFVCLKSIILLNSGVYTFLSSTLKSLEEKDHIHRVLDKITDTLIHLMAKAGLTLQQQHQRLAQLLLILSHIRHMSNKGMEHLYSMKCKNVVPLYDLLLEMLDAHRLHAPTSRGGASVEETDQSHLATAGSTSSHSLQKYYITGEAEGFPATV

The nature of assay [20]: qHTS assay to identify small molecule agonists of the progesterone receptor (PR) signaling pathway - cell viability counter screen (AID 1346799; calls by dose curve; also: nearly all actives have a fitted effect of over 45% in size). A digest of the protocol: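 Cytotoxicity measured by CellTiter-Glo luminescence (30 min, RT) in the same wells as the PR beta-lactamase agonist read. Those HEK293T cells had 16 h compound treatment at 37 C in 2% charcoal-stripped FBS medium.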
% is scaled to controls: 0 for no effect and ±100 for the full control effect.

Sequence of Progesterone receptor (Homo sapiens) (P06401 whole entry, looked up): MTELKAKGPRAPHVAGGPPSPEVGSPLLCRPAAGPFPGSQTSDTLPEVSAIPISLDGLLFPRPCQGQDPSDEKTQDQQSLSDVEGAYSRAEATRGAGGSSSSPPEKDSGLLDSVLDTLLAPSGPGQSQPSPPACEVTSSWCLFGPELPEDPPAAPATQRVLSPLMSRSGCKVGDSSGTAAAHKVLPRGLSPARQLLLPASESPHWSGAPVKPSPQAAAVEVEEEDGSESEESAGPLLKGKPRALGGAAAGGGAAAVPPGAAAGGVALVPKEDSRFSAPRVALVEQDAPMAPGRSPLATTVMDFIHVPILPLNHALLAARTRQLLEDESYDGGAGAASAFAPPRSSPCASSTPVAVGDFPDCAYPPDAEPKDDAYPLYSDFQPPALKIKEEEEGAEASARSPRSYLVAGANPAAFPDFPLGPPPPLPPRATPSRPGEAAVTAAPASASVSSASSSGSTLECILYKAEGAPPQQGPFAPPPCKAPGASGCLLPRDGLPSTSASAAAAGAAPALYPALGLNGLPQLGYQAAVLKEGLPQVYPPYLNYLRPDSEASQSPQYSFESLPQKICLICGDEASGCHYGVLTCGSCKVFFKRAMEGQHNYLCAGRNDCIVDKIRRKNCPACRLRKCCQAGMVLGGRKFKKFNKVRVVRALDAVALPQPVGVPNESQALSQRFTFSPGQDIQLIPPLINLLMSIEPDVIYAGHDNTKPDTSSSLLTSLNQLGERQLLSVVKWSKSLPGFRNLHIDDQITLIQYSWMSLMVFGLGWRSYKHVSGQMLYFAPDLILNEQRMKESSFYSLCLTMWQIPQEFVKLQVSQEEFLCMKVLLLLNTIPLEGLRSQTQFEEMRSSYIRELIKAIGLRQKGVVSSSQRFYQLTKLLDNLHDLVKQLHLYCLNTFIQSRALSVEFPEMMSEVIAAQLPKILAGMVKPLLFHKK
Sequence of Estrogen receptor beta (Homo sapiens) (Q92731 whole entry, looked up): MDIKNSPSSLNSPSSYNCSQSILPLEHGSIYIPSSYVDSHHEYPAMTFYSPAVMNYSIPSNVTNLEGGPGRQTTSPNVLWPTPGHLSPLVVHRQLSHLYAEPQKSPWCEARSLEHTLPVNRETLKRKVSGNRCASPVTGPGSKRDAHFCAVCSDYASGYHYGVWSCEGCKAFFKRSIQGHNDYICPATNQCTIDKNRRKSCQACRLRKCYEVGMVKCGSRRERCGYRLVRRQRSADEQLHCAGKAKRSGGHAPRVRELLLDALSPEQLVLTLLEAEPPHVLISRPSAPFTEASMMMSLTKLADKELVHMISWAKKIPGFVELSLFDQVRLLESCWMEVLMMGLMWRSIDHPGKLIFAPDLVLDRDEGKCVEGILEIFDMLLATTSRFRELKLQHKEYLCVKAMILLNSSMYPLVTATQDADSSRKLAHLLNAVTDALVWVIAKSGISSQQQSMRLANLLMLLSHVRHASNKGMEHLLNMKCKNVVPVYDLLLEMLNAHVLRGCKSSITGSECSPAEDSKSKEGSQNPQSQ

Consider `O=C(c1ccccc1)c1ccccc1O`, for which the Potency entry in [1], in assay [2], in [3], in assay [4], in assay [6] and in assay [8] was “inactive” each time. The Potency result in [9], in assay [10], in assay [11], in [12], in assay [13] and in [14] was “inactive” in each case. The Potency result in [16] and in [17] was “inactive” in each case. Besides, the outcome in assay [5], in assay [7] and in assay [15] was inactive.
`CCC(C)CO` (centres undefined): the Potency entry in [1], in assay [4], in assay [18], in assay [6], in assay [19] and in assay [8] was “inactive” each time. In addition, the Potency result in assay [9], in assay [10], in [11], in assay [12], in assay [20] and in assay [13] was “inactive” in each case. Further, the Potency entry in assay [14] is “inactive”. For the same molecule, the molecule was called inactive in [7] and in assay [15].
Turning to `OCCO`, the Potency entry in assay [1], in assay [4], in assay [18], in [6], in [19] and in [8] was “inactive” each time. Further, the Potency result in assay [9], in assay [10], in assay [11], in assay [12], in [13] and in assay [14] was “inactive” each time. Further, the Potency result in assay [16] and in assay [17] was “inactive” each time. Besides, the result in [5], in assay [7] and in assay [15] was inactive.
For `CC1=CC2C3CC(C=C3C)C2C1` (centres undefined), in assay [1], the Potency entry was “inactive and 21.7 µM (active)”. Moreover, the Potency entry in assay [2], in [3], in [4], in assay [6], in assay [19] and in assay [8] was “inactive” each time. Moreover, the Potency result in assay [9], in assay [10], in assay [11], in [12], in assay [13] and in assay [14] was “inactive” in each case. In addition, the molecule was classed as inactive in assay [7] and in assay [15].
As for `c1ccc2cc(Nc3ccc(Nc4ccc5ccccc5c4)cc3)ccc2c1`, the Potency entry in [1], in assay [2], in assay [3], in assay [4], in [6] and in assay [9] was “inactive” each time. The Potency result in [10], in [11], in assay [12], in [20], in assay [13] and in assay [14] was “inactive” each time. Also, the Potency entry in assay [16] and in assay [17] was “inactive” each time. Moreover, the result in assay [5] and in assay [15] was inactive.
Turning to `Cc1cc2nc3c(=O)[nH]c(=O)nc-3n(C[C@H](O)[C@H](O)[C@H](O)CO)c2cc1C`, the Potency entry in [1], in [2], in assay [18], in [6], in assay [10] and in assay [12] was “inactive” each time. The Potency entry in assay [13] and in assay [14] was “inactive” each time. In addition, the activity, negative = inhibition in [3] is -6.01% [at 19 µM] (inactive); in [16], -21.3% [at 10.5 µM] (inactive). Besides, in [7], the cAMP activity change was -5.16% [at 18.9 µM] (inactive). For the same molecule, the activity change, negative = inhibition in [11] is -6.9% [at 18.9 µM] (inactive). The activation in assay [15] is -2.99% [at 15.8 µM] (inactive). Besides, the Potency was 33.5 µM (active) and 19.8 µM (active) in assay [16]; 10.9 µM (active) and 6.42 µM (active) and 6.57 µM (active) in [17].
Turning to `CC(C)OB(OC(C)C)OC(C)C`, the Potency entry in assay [1], in [2], in assay [3], in assay [4], in assay [6] and in [19] was “inactive” in each case. Also, the Potency result in assay [9], in [10], in [11], in [12], in [20] and in [13] was “inactive” throughout. Besides, the Potency result in assay [14] is “inactive”. For the same molecule, the result in [15] was inactive.
For the molecule `CC(=O)c1ccccn1`, the Potency entry in [1], in [4], in assay [6], in assay [8], in [9] and in [10] was “inactive” throughout. Moreover, the Potency result in assay [11], in [12], in assay [20], in assay [13], in assay [14] and in assay [16] was “inactive” throughout. The Potency result in assay [17] was “inactive”. The molecule was called inactive in [7] and in assay [15].
